# Reference: PubChem BioAssay AID492967 (ICCB-Longwood Screening Facility, Harvard Medical School, 2010)
# Among all 140,000 compounds or so, about 320 (0.23%) were called active. No stated cut-off is given here; in the data, active means z-score mostly below about -2.9 (no sharp cut-off); inactive means mostly above about -1.9. What follows is part of a selection rich in actives, with near analogues and random picks from the rest.
# Tested on: CapD gamma-glutamyltranspeptidase (Bacillus anthracis Ames Ancestor)
# Assay: Bacillus anthracis CapD inhibitors, primary screen, biochemical, fluorescence intensity (AID 492967)
# Details: purified CapD enzyme, fluorescence intensity read-out; stronger effect = lower value
row,Compound,z-score
1,O=C(OC1CCCCC1=O)c1ccc(O)cc1 (stereo not drawn),-0.295 (inactive)
2,CCCC(C(=O)O)N1C(=O)/C(=C/c2ccc(O)c(OCC)c2)SC1=S (stereo not drawn),-7.48 (active)
3,N#CC(=C1C(=O)c2ccccc2C1=O)c1nc2ccccc2[nH]1,-4.36 (active)
4,O=C(O)c1cc2ccccc2c(=O)s1,0.97 (inactive)
5,O=c1cc(CO)oc(C(Nc2cccc(C(F)(F)F)c2)c2ccccn2)c1O (stereo not drawn),-6.66 (active)
6,CCN1CCN(CCNC(=O)c2ccc(NC(=O)C3=CSCCO3)cc2)CC1,-0.9 (inactive)
7,O=C(COc1ncn(-c2ccccc2)n1)N/N=C/c1cc(OCc2ccccc2)cc(OCc2ccccc2)c1,-1.07 (inactive)
8,COc1ccc(C(=O)OC2CC(C)=CCC3(C)CCC(O)(C(C)C)C23)cc1O (stereo not drawn),-0.385 (inactive)
9,O=C1C2C3c4ccccc4C(c4ccccc43)C2C(=O)N1c1ccccc1Cl (stereo not drawn),0.425 (inactive)
10,N#Cc1c(-c2ccccc2)cc(-c2ccccc2)c(C#N)c1N,21 (inactive)
11,O=C(Oc1ccc(C=Nc2cccc(Br)c2)cc1)c1ccccn1,-0.36 (inactive)
12,COC(=O)c1sc(-c2cccs2)cc1NS(=O)(=O)c1ccccc1,41.9 (inactive)
13,COc1cc(Br)c(C2C(C(=O)OCCOc3ccccc3)=C(C)NC3=C2C(=O)CCC3)cc1OC (stereo not drawn),22.1 (inactive)
14,Cc1cccc(N2CCN(C(=O)c3cccc(N4C(=O)C5C6C=CC(C6)C5C4=O)c3)CC2)c1C (stereo not drawn),-0.42 (inactive)
15,CCC(C)NC(=O)c1onc(C)c1Cl (stereo not drawn),-0.44 (inactive)
16,CN(Cc1ccccc1)C(=O)Cn1ncc2c3ccccc3n(Cc3ccccc3F)c2c1=O,0.685 (inactive)
17,CCO/C=C1\C(=O)N(c2ccc(C)cc2C)C(=O)c2cc(OC)ccc21,0.06 (inactive)
18,O=C(OCC(=O)N1CCCCC1)c1ccc(OC(F)(F)F)cc1,0.135 (inactive)
19,O=C(NCCO)c1ccc(/C=N/O)nc1,0.075 (inactive)
20,O=C(Nc1nccs1)c1cc(=O)c2ccccc2o1,-0.41 (inactive)
21,O=c1c(-c2cc3ccccc3o2)[n+]([O-])c2ccccc2n1O,2.82 (inactive)
22,CC(=O)c1cc(Cl)cc(Cl)c1OC(=O)c1c(-c2c(Cl)cccc2Cl)noc1C,-0.58 (inactive)
23,CCOC(=O)c1ccc(N2N=C(C(F)(F)F)/C(=C/c3cc(Cl)c(O)c(OC)c3)C2=O)cc1,-0.22 (inactive)
24,Cc1cccc(-c2noc(-c3ccc(OC(F)(F)F)cc3)n2)c1,-0.145 (inactive)
25,Cc1c(Cl)cccc1N=C1NC(=O)/C(=C/c2ccco2)S1,-1 (inactive)
26,O=C(COC(=O)c1ccccc1)Nc1ncc(Cl)cc1Cl,0.31 (inactive)
27,Cc1ccc(-c2n[nH]c3c2C(c2ccccc2F)N(c2ccc(F)cc2)C3=O)cc1 (stereo not drawn),-0.525 (inactive)
28,O=C(OCCN1C(=O)c2ccccc2C1=O)c1ccc(Cl)cc1,0.395 (inactive)
